{"source": "the supplement of paper PMC12669032", "note": "“And” between values parts separate entries of the source, which are not always exact repeats. Equal values may be shown once."}
{"tested_on": "Bacteroides clarus", "assay": "growth AUC relative to DMSO control (median of replicates) (fraction); higher = more growth (less inhibition), active = hit call of the paper", "conditions": "20 µM; 24 h;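 active = AUC reduced over 20% with Padj below 0.05 in at least 2 of 3 replicates; inactive = otherwise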", "procedure,_shortened": "(§1)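 Starting at OD600 0.05, gut bacterial monocultures in mGAM were grown anaerobically at 37 °C with 20 µM compound (1% DMSO) under pierced gas-permeable seals. OD600 was read every hour for 24 h, and the lowest OD of each curve was set to 0. Area under the growth curve was normalised to the plate median of solvent-only wells, or to row and column medians on the industrial chemical plate, and the median of three biological replicates grown on separate days is given.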"}
{"smiles": "Cc1c(N)cccc1N", "growth AUC": "1.04 (inactive)"}
{"smiles": "c1cc2ccc3cccc4ccc(c1)c2c34", "growth AUC": "1 (inactive)"}
{"smiles": "O=c1oc2ccccc2c(O)c1C1CC(c2ccc(-c3ccc(Br)cc3)cc2)Cc2ccccc21", "note": "(stereo not drawn)", "growth AUC": "0.335 (active)"}
{"smiles": "COP(=O)(OC)SCn1c(=O)oc2cc(Cl)cnc21", "growth AUC": "0.983 (inactive)"}
{"smiles": "CNC(=O)ON=C(CSC)C(C)(C)C", "growth AUC": "0.992 (inactive)"}
{"smiles": "COc1ccc(/C(=C/C(=O)N2CCOCC2)c2ccc(F)cc2)cc1OC", "growth AUC": "0.959 (inactive)"}
{"smiles": "Cc1ccc(N=CN(C)C=Nc2ccc(C)cc2C)c(C)c1", "growth AUC": "1.06 (inactive)"}
{"smiles": "Cc1c(COC(=O)[C@@H]2[C@H](/C=C(\\Cl)C(F)(F)F)C2(C)C)cccc1-c1ccccc1", "growth AUC": "0.998 (inactive)"}
{"smiles": "CCOP(=S)(OCC)Oc1cc(-c2ccccc2)on1", "growth AUC": "0.984 (inactive)"}
{"smiles": "COP(=O)(OC)C(O)C(Cl)(Cl)Cl", "note": "(stereo not drawn)", "growth AUC": "1.01 (inactive)"}
{"smiles": "C=CC(N)=O", "growth AUC": "1 (inactive)"}
{"smiles": "CNC(=O)Oc1cc(C)c(S(C)=O)c(C)c1", "note": "(stereo not drawn)", "growth AUC": "0.999 (inactive)"}
{"smiles": "COP(N)(=O)SC", "note": "(stereo not drawn)", "growth AUC": "1.04 (inactive)"}
{"smiles": "CCOP(=S)(OCC)Oc1nc(Cl)c(Cl)cc1Cl", "growth AUC": "0.95 (inactive)"}
{"smiles": "CC(=NC#N)N(C)Cc1ccc(Cl)nc1", "growth AUC": "1.02 (inactive) and 0.96 (inactive)"}
{"smiles": "O=C(NC(=O)c1c(F)cccc1F)Nc1ccc(Cl)cc1", "growth AUC": "0.996 (inactive)"}
{"smiles": "O=C(Nc1ccccc1)c1ccccc1I", "growth AUC": "1 (inactive)"}
{"smiles": "COCc1c(F)c(F)c(COC(=O)[C@@H]2[C@@H](C=C(Cl)Cl)C2(C)C)c(F)c1F", "growth AUC": "1.03 (inactive)"}
{"smiles": "CN1CSC(=S)N(C)C1", "growth AUC": "0.939 (inactive)"}
{"smiles": "O=C1c2ccccc2C(=O)N1SC(Cl)(Cl)Cl", "growth AUC": "0.977 (inactive)"}
{"smiles": "CC(C)(C)c1ccc(CCOc2ncnc3ccccc23)cc1", "growth AUC": "0.973 (inactive)"}
{"smiles": "NCP(=O)(O)O", "growth AUC": "1.03 (inactive)"}
{"smiles": "CC1CNC(=S)N1", "note": "(stereo not drawn)", "growth AUC": "1.03 (inactive)"}
{"smiles": "CC1(C)[C@H](/C=C(\\Cl)C(F)(F)F)[C@@H]1C(=O)O[C@@H](C#N)c1cccc(Oc2ccccc2)c1", "growth AUC": "0.994 (inactive)"}
{"smiles": "COP(=S)(OC)SCN1C(=O)c2ccccc2C1=O", "growth AUC": "0.966 (inactive)"}
{"smiles": "COP(=S)(OC)Oc1ccc(S(C)(=O)=O)c(C)c1", "growth AUC": "1 (inactive)"}
{"smiles": "CC(C)NC(=O)N1CC(=O)N(c2cc(Cl)cc(Cl)c2)C1=O", "growth AUC": "0.989 (inactive)"}
{"smiles": "Cc1ccc(NC(=O)c2snnc2C)cc1Cl", "growth AUC": "0.914 (inactive)"}
{"smiles": "COCC(=O)N(c1c(C)cccc1C)N1CCOC1=O", "growth AUC": "0.945 (inactive)"}
{"smiles": "O=C(NC(=O)c1c(F)cccc1F)Nc1ccc(Cl)c(Oc2ncc(C(F)(F)F)cc2Cl)c1", "growth AUC": "1.02 (inactive)"}
{"smiles": "COP(=O)(OC)OC(Br)C(Cl)(Cl)Br", "note": "(stereo not drawn)", "growth AUC": "0.977 (inactive)"}
{"smiles": "CC(C)(COCc1cccc(Oc2ccccc2)c1)c1ccc(OC(F)(F)Br)cc1", "growth AUC": "0.973 (inactive)"}
{"smiles": "CC1(C)C(C=C(Cl)Cl)C1C(=O)OC(C#N)c1cccc(Oc2ccccc2)c1", "note": "(mixture of isomers)", "growth AUC": "1 (inactive)"}
{"smiles": "CNC(=O)Oc1ccccc1OC(CCl)OC", "note": "(stereo not drawn)", "growth AUC": "1.06 (inactive)"}
{"smiles": "CCOP(=O)(OCC)Oc1ccc([N+](=O)[O-])cc1", "growth AUC": "0.999 (inactive)"}
{"smiles": "N#Cc1cc(Br)c(O)c(Br)c1", "growth AUC": "0.951 (inactive)"}
{"smiles": "COP(=S)(OC)Oc1cc(Cl)c(I)cc1Cl", "growth AUC": "0.959 (inactive)"}
{"smiles": "COP(=S)(OC)Oc1ccc([N+](=O)[O-])cc1", "growth AUC": "1.03 (inactive)"}
{"smiles": "CC(C)[C@@H](Nc1ccc(C(F)(F)F)cc1Cl)C(=O)OC(C#N)c1cccc(Oc2ccccc2)c1", "note": "(stereo partly drawn)", "growth AUC": "1.04 (inactive)"}
{"tested_on": "Bacteroides dorei", "assay": "growth AUC relative to DMSO control (median of replicates) (fraction); higher = more growth (less inhibition), active = hit call of the paper", "conditions": "20 µM; 24 h", "procedure,_shortened": "as §1"}
{"smiles": "Cc1c(N)cccc1N", "growth AUC": "1 (inactive)"}
{"smiles": "c1cc2ccc3cccc4ccc(c1)c2c34", "growth AUC": "0.997 (inactive)"}
{"smiles": "O=c1oc2ccccc2c(O)c1C1CC(c2ccc(-c3ccc(Br)cc3)cc2)Cc2ccccc21", "note": "(stereo not drawn)", "growth AUC": "0.89 (inactive)"}
{"smiles": "COP(=O)(OC)SCn1c(=O)oc2cc(Cl)cnc21", "growth AUC": "1.02 (inactive)"}
{"smiles": "CNC(=O)ON=C(CSC)C(C)(C)C", "growth AUC": "0.929 (inactive)"}
{"smiles": "COc1ccc(/C(=C/C(=O)N2CCOCC2)c2ccc(F)cc2)cc1OC", "growth AUC": "0.953 (inactive)"}
{"smiles": "Cc1ccc(N=CN(C)C=Nc2ccc(C)cc2C)c(C)c1", "growth AUC": "0.983 (inactive)"}
{"smiles": "Cc1c(COC(=O)[C@@H]2[C@H](/C=C(\\Cl)C(F)(F)F)C2(C)C)cccc1-c1ccccc1", "growth AUC": "1.01 (inactive)"}
{"smiles": "CCOP(=S)(OCC)Oc1cc(-c2ccccc2)on1", "growth AUC": "0.861 (inactive)"}
{"smiles": "COP(=O)(OC)C(O)C(Cl)(Cl)Cl", "note": "(stereo not drawn)", "growth AUC": "1 (inactive)"}
{"smiles": "C=CC(N)=O", "growth AUC": "0.963 (inactive)"}
{"smiles": "CNC(=O)Oc1cc(C)c(S(C)=O)c(C)c1", "note": "(stereo not drawn)", "growth AUC": "1 (inactive)"}
{"smiles": "COP(N)(=O)SC", "note": "(stereo not drawn)", "growth AUC": "1.01 (inactive)"}
{"smiles": "CCOP(=S)(OCC)Oc1nc(Cl)c(Cl)cc1Cl", "growth AUC": "1.03 (inactive)"}
{"smiles": "CC(=NC#N)N(C)Cc1ccc(Cl)nc1", "growth AUC": "0.993 (inactive) and 1.01 (inactive)"}
{"smiles": "O=C(NC(=O)c1c(F)cccc1F)Nc1ccc(Cl)cc1", "growth AUC": "0.998 (inactive)"}
{"smiles": "O=C(Nc1ccccc1)c1ccccc1I", "growth AUC": "0.994 (inactive)"}
{"smiles": "COCc1c(F)c(F)c(COC(=O)[C@@H]2[C@@H](C=C(Cl)Cl)C2(C)C)c(F)c1F", "growth AUC": "1.01 (inactive)"}
{"smiles": "CN1CSC(=S)N(C)C1", "growth AUC": "1.03 (inactive)"}
{"smiles": "O=C1c2ccccc2C(=O)N1SC(Cl)(Cl)Cl", "growth AUC": "1.04 (inactive)"}
{"smiles": "CC(C)(C)c1ccc(CCOc2ncnc3ccccc23)cc1", "growth AUC": "0.921 (inactive)"}
{"smiles": "NCP(=O)(O)O", "growth AUC": "1.03 (inactive)"}
{"smiles": "CC1CNC(=S)N1", "note": "(stereo not drawn)", "growth AUC": "1.04 (inactive)"}
{"smiles": "CC1(C)[C@H](/C=C(\\Cl)C(F)(F)F)[C@@H]1C(=O)O[C@@H](C#N)c1cccc(Oc2ccccc2)c1", "growth AUC": "0.972 (inactive)"}
{"smiles": "COP(=S)(OC)SCN1C(=O)c2ccccc2C1=O", "growth AUC": "1 (inactive)"}
{"smiles": "COP(=S)(OC)Oc1ccc(S(C)(=O)=O)c(C)c1", "growth AUC": "0.974 (inactive)"}
{"smiles": "CC(C)NC(=O)N1CC(=O)N(c2cc(Cl)cc(Cl)c2)C1=O", "growth AUC": "1.01 (inactive)"}
{"smiles": "Cc1ccc(NC(=O)c2snnc2C)cc1Cl", "growth AUC": "1.03 (inactive)"}
{"smiles": "COCC(=O)N(c1c(C)cccc1C)N1CCOC1=O", "growth AUC": "1 (inactive)"}
{"smiles": "O=C(NC(=O)c1c(F)cccc1F)Nc1ccc(Cl)c(Oc2ncc(C(F)(F)F)cc2Cl)c1", "growth AUC": "1.1 (inactive)"}
{"smiles": "COP(=O)(OC)OC(Br)C(Cl)(Cl)Br", "note": "(stereo not drawn)", "growth AUC": "0.986 (inactive)"}
{"smiles": "CC(C)(COCc1cccc(Oc2ccccc2)c1)c1ccc(OC(F)(F)Br)cc1", "growth AUC": "1.01 (inactive)"}
{"smiles": "CC1(C)C(C=C(Cl)Cl)C1C(=O)OC(C#N)c1cccc(Oc2ccccc2)c1", "note": "(mixture of isomers)", "growth AUC": "0.996 (inactive)"}
{"smiles": "CNC(=O)Oc1ccccc1OC(CCl)OC", "note": "(stereo not drawn)", "growth AUC": "0.955 (inactive)"}
{"smiles": "CCOP(=O)(OCC)Oc1ccc([N+](=O)[O-])cc1", "growth AUC": "1.01 (inactive)"}
{"smiles": "N#Cc1cc(Br)c(O)c(Br)c1", "growth AUC": "0.924 (inactive)"}
{"smiles": "COP(=S)(OC)Oc1cc(Cl)c(I)cc1Cl", "growth AUC": "0.985 (inactive)"}
{"smiles": "COP(=S)(OC)Oc1ccc([N+](=O)[O-])cc1", "growth AUC": "0.888 (inactive)"}
{"smiles": "CC(C)[C@@H](Nc1ccc(C(F)(F)F)cc1Cl)C(=O)OC(C#N)c1cccc(Oc2ccccc2)c1", "note": "(stereo partly drawn)", "growth AUC": "1.04 (inactive)"}
